# Assay results published in the supplement of paper PMC8728848.
# The full list was thinned out, with the strongest signals kept by preference.
# Tests used:
# Assay in all cases: glycan array binding signal (z-score within array); higher = stronger binding
# Details in all cases: glycan notation: IUPAC condensed, linker removed
# Gal3S(b1-3)GalNAc = target: Gal3S(b1-3)GalNAc
# How it was run: (§1)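 Glycan array data were curated from 3228 arrays in the Consortium for Functional Glycomics database and kept only where the protein sequence was available. Glycan names were converted to IUPAC-condensed notation, and columns mapping to the same glycan were averaged. The binding signal is a within-array Z-score, averaged across arrays of the same protein sequence at different concentrations or buffers and across linkers. Negative Z-scores can be read as non-binding.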
# Gal3S6S(b1-4)GlcNAc = target: Gal3S6S(b1-4)GlcNAc
# How it was run: as §1
# Gal4S(b1-4)GlcNAc = target: Gal4S(b1-4)GlcNAc
# How it was run: as §1
# Gal6S(b1-4)GlcNAc = target: Gal6S(b1-4)GlcNAc
# How it was run: as §1
# GalNAc(b1-3)Gal = target: GalNAc(b1-3)Gal
# How it was run: as §1
# [1] = target: GalNAc(b1-3)Gal(a1-6)Gal(b1-4)Glc
# How it was run: as §1
# GalNAc6S(b1-4)GlcNAc = target: GalNAc6S(b1-4)GlcNAc
# How it was run: as §1
# [2] = target: Glc(a1-4)Glc(a1-4)Glc(a1-4)Glc
# How it was run: as §1
# [3] = target: GlcA3S(b1-3)Gal(b1-4)GlcNAc(b1-2)Man
# How it was run: as §1
# [4] = target: GlcNAc(a1-3)Gal(b1-4)GlcNAc
# How it was run: as §1
# [5] = target: GlcNAc(a1-4)Gal(b1-4)GlcNAc
# How it was run: as §1
# [6] = target: GlcNAc(b1-2)[GlcNAc(b1-6)]Man(a1-6)[GlcNAc(b1-4)][GlcNAc(b1-2)Man(a1-3)]Man(b1-4)GlcNAc(b1-4)GlcNAc
# How it was run: as §1
# GlcNAc(b1-3)Fuc = target: GlcNAc(b1-3)Fuc
# How it was run: as §1
# [7] = target: GlcNAc(b1-3)Gal(b1-4)GlcNAc(b1-3)Gal(b1-4)GlcNAc(b1-2)Man(a1-3)[GlcNAc(b1-3)Gal(b1-4)GlcNAc(b1-3)Gal(b1-4)GlcNAc(b1-2)Man(a1-6)]Man(b1-4)GlcNAc(b1-4)[Fuc(a1-6)]GlcNAc
# How it was run: as §1
# [8] = target: GlcNAc(b1-3)Gal(b1-4)GlcNAc(b1-3)Gal(b1-4)GlcNAc(b1-3)Gal(b1-4)GlcNAc(b1-2)[GlcNAc(b1-3)Gal(b1-4)GlcNAc(b1-3)Gal(b1-4)GlcNAc(b1-3)Gal(b1-4)GlcNAc(b1-6)]Man(a1-6)[GlcNAc(b1-3)Gal(b1-4)GlcNAc(b1-3)Gal(b1-4)GlcNAc(b1-3)Gal(b1-4)GlcNAc(b1-2)Man(a1-3)]Man(b1-4)GlcNAc(b1-4)[Fuc(a1-6)]GlcNAc
# How it was run: as §1
# Kdn(a2-3)Gal(b1-3)GlcNAc = target: Kdn(a2-3)Gal(b1-3)GlcNAc
# How it was run: as §1
# [9] = target: Man(a1-2)Man(a1-3)[Man(a1-2)Man(a1-6)]Man
# How it was run: as §1
# Neu5Ac(a2-3)Gal = target: Neu5Ac(a2-3)Gal
# How it was run: as §1
# [10] = target: Neu5Ac(a2-3)Gal(b1-3)GalNAc6S
# How it was run: as §1
# [11] = target: Neu5Ac(a2-3)Gal(b1-4)GlcNAc(b1-2)Man
# How it was run: as §1
# [12] = target: Neu5Ac(a2-3)Gal(b1-4)GlcNAc(b1-3)Gal
# How it was run: as §1
# [13] = target: Neu5Ac(a2-3)Gal(b1-4)GlcNAc(b1-3)Gal(b1-4)GlcNAc(b1-2)Man(a1-3)[Neu5Ac(a2-3)Gal(b1-4)GlcNAc(b1-3)Gal(b1-4)GlcNAc(b1-2)Man(a1-6)]Man(b1-4)GlcNAc(b1-4)GlcNAc
# How it was run: as §1
# [14] = target: Neu5Ac(a2-3)Gal(b1-4)GlcNAc(b1-3)GalNAc
# How it was run: as §1
# [15] = target: Neu5Ac(a2-3)Gal(b1-4)GlcNAc6S
# How it was run: as §1
# [16] = target: Neu5Ac(a2-3)Gal(b1-4)[Fuc(a1-3)]GlcNAc(b1-6)[Neu5Ac(a2-3)Gal(b1-3)]GalNAc
# How it was run: as §1
# [17] = target: Neu5Ac(a2-6)Gal(b1-4)GlcNAc(b1-3)Gal(b1-4)GlcNAc(b1-3)Gal(b1-4)GlcNAc(b1-2)Man(a1-3)[Neu5Ac(a2-6)Gal(b1-4)GlcNAc(b1-3)Gal(b1-4)GlcNAc(b1-3)Gal(b1-4)GlcNAc(b1-2)Man(a1-6)]GalNAc
# How it was run: as §1
# [18] = target: Neu5Ac(a2-6)Gal(b1-4)GlcNAc6S
# How it was run: as §1
# Neu5Ac(a2-8)Neu5Ac = target: Neu5Ac(a2-8)Neu5Ac
# How it was run: as §1
# [19] = target: Neu5Ac(a2-8)Neu5Ac(a2-3)Gal(b1-4)GlcNAc
# How it was run: as §1
# [20] = target: Neu5Ac(a2-8)Neu5Ac(a2-3)[GalNAc(b1-4)]Gal(b1-4)Glc
# How it was run: as §1
binder,measurement,setting,value
"SspB A3vp1 (Streptococcus gordonii), Q54186 (protein) MTNEADYQAKLAAYQTELARVQKANADAKATYEKAVEDNKAKNAAIKAENEEIKQRNAVAKTDYEAKLAKYEADLAKYKKEFAAYTAALAEAESKKKQDGYLSEPRSQSLNFKSEPNAIRTIDSSVHQYGQQELDALVKSWGISPTNPDRKKSRAYSYFNAINSNNTYAKLVLEKDKPVDVTYTGLKNSSFNGKKISKVVYTYTLKETGFNDGTKMTMFASSDPTVTAWYNDYFTSTNINVKVKFYDEEGQLMNLTGGLVNFSSLNRGNGSGAIDKDAIESVRNFNGRYIPISGSSIKIHENNSAYADSSNAEKSLGARWNTSEWDTTSSPNNWYGAIVGEITQSEISFNMASSKSGNIWFAFNSNINAIGVPTKPVAPTAPTQPMYETEKPLEPAPVAPSYENEPTPPVKTPDQPEPSKPAAALEHHHHHH",glycan array binding signal (z-score),Gal3S(b1-3)GalNAc,0.06
same,glycan array binding signal (z-score),Gal3S6S(b1-4)GlcNAc,-0.52
same,glycan array binding signal (z-score),Gal4S(b1-4)GlcNAc,0.061
same,glycan array binding signal (z-score),Gal6S(b1-4)GlcNAc,-0.624
same,glycan array binding signal (z-score),GalNAc(b1-3)Gal,0.001
same,glycan array binding signal (z-score),[1],0.652
same,glycan array binding signal (z-score),GalNAc6S(b1-4)GlcNAc,-0.623
same,glycan array binding signal (z-score),[2],-0.964
same,glycan array binding signal (z-score),[3],-1.19
same,glycan array binding signal (z-score),[4],-0.25
same,glycan array binding signal (z-score),[5],-0.84
same,glycan array binding signal (z-score),[6],-0.233
same,glycan array binding signal (z-score),GlcNAc(b1-3)Fuc,-0.426
same,glycan array binding signal (z-score),[7],1.62
same,glycan array binding signal (z-score),[8],-0.133
same,glycan array binding signal (z-score),Kdn(a2-3)Gal(b1-3)GlcNAc,-0.933
same,glycan array binding signal (z-score),[9],-0.889
same,glycan array binding signal (z-score),Neu5Ac(a2-3)Gal,-0.167
same,glycan array binding signal (z-score),[10],-0.287
same,glycan array binding signal (z-score),[11],1.88
same,glycan array binding signal (z-score),[12],-0.803
same,glycan array binding signal (z-score),[13],3.69
same,glycan array binding signal (z-score),[14],-0.47
same,glycan array binding signal (z-score),[15],-0.678
same,glycan array binding signal (z-score),[16],5.21
same,glycan array binding signal (z-score),[17],1.36
same,glycan array binding signal (z-score),[18],-0.165
same,glycan array binding signal (z-score),Neu5Ac(a2-8)Neu5Ac,-0.582
same,glycan array binding signal (z-score),[19],-1.25
same,glycan array binding signal (z-score),[20],-0.166
